Sfp inh: qHTS Assay for Inhibitors of Bacillus subtilis Sfp phosphopantetheinyl transferase (PPTase); 3.5% of 310,000 active; Potency, µM, usual class: inhibitors; Biochemical Sfp PPTase activity, qHTS; AID 1490, 2009; 4'-phosphopantetheinyl transferase ffp (Bacillus subtilis), Q9F4F7;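 note: the enzyme is Sfp with the accession as filed and its product quenches rhodamine fluorescence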
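With Hepes-Na pH 7.6 buffer containing 10 mM MgCl2, Sfp (15 nM) modified BHQ-2-YbbR (12.5 uM) using rhodamine-CoA (5 uM). Two reads 30 minutes apart at 525/598 nm yielded each well's rate.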
ALOX12 inh: Primary qHTS assay for inhibitors of human arachidonate 12S-lipoxygenase (ALOX12): Round 2; purified 12hLO, xylenol orange hydroperoxide absorbance; Potency, µM (highest dose often 108 µM), usual class: inhibitors; 1.1% of 580,000 active
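Purified human 12hLO (150 nM final) in 25 mM Hepes, 0.01% Triton X-100, pH 7.0 was preincubated 15 min at room temperature with compound. Then 40 uM arachidonic acid was added, 30 min. Hydroperoxide was read by Fe-XO absorbance ratio 573/405 nm.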
VDR inh: Inhibitors of the vitamin D receptor (VDR): qHTS; Vitamin D3 receptor (Homo sapiens), P11473; VDR-SRC2-3 peptide fluorescence polarization, 2 h; Potency, µM, usual class: inhibitors; 0.93% of 400,000 active; AID 504847, 2011
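FP read-out; VDR + SRC2-3 coactivator peptide; 23 nl compound by pintool; 2 h RT incubation; reagents held at 4 deg C, protected from light.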
Glioma ERSR ind: qHTS for Inducers of the Endoplasmic Reticulum Stress Response (ERSR) in Human Glioma: qHTS; U87-MG GRP78 promoter luciferase reporter, 16 h; Potency, µM, usual class: activators; 0.02% of 420,000 active; AID 602332, 2012; note: series mostly up to about 76 µM; nearly all actives have a fitted effect of over 35% in size
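Stably transfected U87-MG glioma cells carrying a GRP78-based luciferase sensor; 16 h compound incubation. Luminescence end-point read 10 min after Bright-Glo addition at room temperature.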
G9a block: qHTS Assay for Inhibitors of Histone Lysine Methyltransferase G9a; 8.8% of 350,000 active; Histone-lysine N-methyltransferase EHMT2 (Homo sapiens), Q96KQ7; G9a H3K9 monomethylation, AlphaScreen, 2 h; Potency, µM (highest dose often 102 µM), most hits filed as inhibitors; note: nearly all actives have a fitted effect of over 75% in size
Target sequence (Q96KQ7 913-1193 limits assumed): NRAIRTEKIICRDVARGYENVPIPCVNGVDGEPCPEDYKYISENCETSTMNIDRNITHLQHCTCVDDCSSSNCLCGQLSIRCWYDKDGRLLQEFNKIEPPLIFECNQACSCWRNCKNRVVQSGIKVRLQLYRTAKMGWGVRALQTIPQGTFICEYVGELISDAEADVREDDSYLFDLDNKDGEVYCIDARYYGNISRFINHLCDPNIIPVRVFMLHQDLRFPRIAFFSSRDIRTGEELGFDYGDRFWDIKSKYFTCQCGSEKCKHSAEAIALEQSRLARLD
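Chemiluminescent proximity detection of H3K9 monomethylation, read after 10 min bead incubation in the dark. Reaction: 20 nM G9a, 500 nM biotin-H3K9 peptide, 20 uM SAM cofactor, 2 h, room temperature, following 15 min enzyme-compound preincubation.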
Hits are given with their value; – = inactive; ? = inconclusive; · = no result given; ! = not active in a repeat; [ ] = another dose, or the depositor's remark. Shown is part of a subset that was picked to be rich in hits. Calls come from the whole dose curve; as a rule, active = well fitted curve in the direction sought with a large enough effect; inconclusive = small, poorly fitted or top-dose-only effect, or another doubt; inactive = no such curve, though single readings can be large; an effect the other way counts as inactive or inconclusive.

SMILES | Sfp inh | ALOX12 inh | VDR inh | Glioma ERSR ind | G9a block
Cc1ccc(C(CCN(Cc2ccccc2)C(=O)c2ccco2)c2ccco2)cc1 (configuration not stated) | 40µM | ? | ? | – | 50µM
CCOc1ccc(C2c3c(-c4ccccc4)n[nH]c(=O)c3Nc3nnnn32)cc1 (configuration not stated) | · | – | · | · | ·
COc1cccc(-c2nnc(SCC(=O)NC3CCCCC3)o2)c1 | · | ? | ? | – | 8.91µM
COc1ccc(-n2c(Cc3cccn3C)nnc2SCC(=O)Nc2ccccc2OC)cc1 | – | – | – | – | 45µM
CS(=O)(=O)Nc1ccc(-c2nc3ccccc3s2)cc1 | · | – | – | · | ?
COc1ccccc1/C=C1/C(=O)N(c2ccccc2)N=C1C | – | ? | ? | – | ?
O=C(C(NS(=O)(=O)c1cccs1)c1ccccc1)N1CCN(c2ccccc2)CC1 (configuration not stated) | – | – | – | – | 45µM
CC(=O)Nc1ccc(NC(=O)C(C)N2CCN(S(=O)(=O)c3ccc(C)cc3)CC2)cc1 (configuration not stated) | – | – | – | – | –
COc1ccccc1NC(=O)C(C)Sc1ncnc2ccccc12 (configuration not stated) | · | – | · | · | ·
O=C(CSc1nnc2scc(-c3ccccc3)n12)Nc1nsc(-c2ccccc2)n1 | 32µM | ? | – | – | ?
CCCCCCNc1nc(-c2ccc(OC)cc2)c(CCC(=O)O)s1 | – | – | – | – | 45µM
C[C@H]1CCC(=O)N([C@H](COc2ccccc2)Cc2ccccc2)CC1 | – | ? | – | – | 32µM
CCOC(=O)c1c(C)c(C(=O)Nc2ccc(Br)cc2C)c(C)n1C | · | – | · | · | ·
CCOC(=O)C1CCCN(C(=S)Nc2ccc(Nc3ccccc3)cc2)C1 (configuration not stated) | 45µM | ? | – | – | 25µM
O=S(=O)(Nc1cccnc1)c1cccc(C(F)(F)F)c1 | – | – | – | – | –
Cc1cc(C)c2nc(N3C(=O)C(O)=C(C(=O)c4ccco4)C3c3cccc(O)c3)sc2c1 (configuration not stated) | · | 25µM | 79µM | – | –[2.33 µM]
Cc1cccc(NC(=S)N/N=C2/CCCCc3ccccc32)c1 | – | 32µM | – | – | –
Cc1ccc2nc(N(CCCN(C)C)C(=O)c3ccc(S(=O)(=O)N4CCCCCC4)cc3)sc2c1 | – | ? | – | – | –
O=C(CSc1nc(=O)n2ccccc2n1)Nc1cccc2ccccc12 | · | – | – | – | 50µM
O=C(CN1CCN(c2nccs2)CC1)NCc1ccc(F)cc1 | · | – | · | · | ·
CCCn1c(/C=C/c2ccco2)nc2ccccc21 | 35µM | ? | – | – | 8.9µM
O=C(COc1ccccc1/C=C\c1nc(O)c([N+](=O)[O-])c(=O)[nH]1)Nc1ccccc1 | – | – | ? | – | 50µM
COc1ccc(CNc2nc(-c3ccc(N(C)C)cc3)nc3ccccc23)c(OC)c1 | 17.8µM | ? | 35.5µM | – | –[0.501 µM]
Cc1ccccc1-c1nn2c(-c3ccccc3)nnc2s1 | 56µM | – | – | – | –[12.7 µM]
CCCCCC1CCC(c2ccc(OC(=O)c3ccco3)cc2)CC1 (configuration not stated) | · | – | · | · | ·
SMILES | Sfp inh | ALOX12 inh | VDR inh | Glioma ERSR ind | G9a block
COc1ccc(NC(=S)N/N=C2/CCCc3c(C)cc(C)cc32)cc1 | – | – | – | – | –
COC(=O)C1=C(C)N(Cc2ccc(Cl)cc2)C(=S)NC1c1ccc(F)cc1 (configuration not stated) | · | 40µM | · | · | ·
Cc1ccc(C)c(S(=O)(=O)N2CCC(n3cnnc3C(C)C)CC2)c1 | · | – | · | · | ·
CC(=O)CCc1oc2ccccc2c1-c1ccccc1 | – | – | – | – | –
CCOCC(=O)Nc1nc2ccccc2s1 | 50µM | – | – | – | –
CCOC(=O)c1c(NC(=O)c2ccoc2C)sc(C)c1C | ? | – | – | – | –[2.33 µM]
CCN(CC)CCN1C(=O)C(O)=C(C(=O)c2sc(C)nc2C)C1c1cccnc1 (configuration not stated) | – | – | – | – | –[12.7 µM]
COc1ccc(CCNC(=O)CS(=O)(=O)c2cn(CC(=O)N3CCCC3)c3ccccc23)cc1OC | – | – | – | – | 50µM
COc1cc(/C=N/NC(=O)NC2CCCCC2)cc(OC)c1O | – | – | – | – | 50µM
COc1ccc(CNc2ccnc(-c3ccc4c(c3)OCO4)n2)c(OC)c1 | 45µM | 20µM | – | – | –[0.501 µM]
CN(C)/C=C/c1oc2ccc(O)cc2c1[N+](=O)[O-] | – | – | – | – | 50µM
CC1=NN(c2nc(C)cc(C)n2)C(=O)C1CCC(C)C (configuration not stated) | – | – | – | – | –
CCOC(=O)c1cccc(NC(=O)CN2CCN(c3ccc(OC)cc3)CC2)c1 | – | – | – | – | 56µM
COc1cc(NC(=S)Nc2ccc(Br)cc2Cl)c(OC)cc1Cl | 50µM | ? | – | – | –
c1ccc(CNc2ncnc3ccc(-c4ccoc4)cc23)cc1 | – | ? | 25.1µM | – | –[0.501 µM]
COc1cc(/C=C(\C#N)C(N)=O)ccc1OCc1c(C)no[n+]1[O-] | – | – | – | – | ·
CCOC(=O)C1CCCN(C(=O)Cc2c(C(=O)O)[nH]c3ccccc23)C1 (configuration not stated) | – | – | – | – | –[2.33 µM]
CCOc1ccc2c(=O)c(Oc3ccccc3OCC)c(C)oc2c1 | · | – | · | · | ·
Cc1ccc(S(=O)(=O)C(CC(=O)c2ccc(F)cc2)c2cccs2)cc1 (configuration not stated) | · | – | · | · | ·
CCNC(=S)N1CCc2cc(OC)c(OC)cc2C1COc1ccc(OC)cc1 (configuration not stated) | – | – | – | – | 50µM
Cc1ccc(CNC(=O)[C@@H]2C[C@H]2[C@@H](NP(=O)(c2ccccc2)c2ccccc2)c2ccccc2)o1 | 50µM | · | · | · | ·
Cc1ccc(NC(=O)C(C)SCc2nc3sc4c(c3c(=O)[nH]2)CCCC4)nc1 (configuration not stated) | – | – | – | – | –
